Tau ThT inhib: tau fibrillization inhibition (ThT binding); AID 1460; 270,000 tested, 2.1% active; P10636; Potency, µM (titrated, usually from 57.4 µM), for inactives: top-dose activity, negative = inhibition, usual class: inhibitors; recombinant tau K18 P301L, heparin-induced fibrillization, ThT fluorescence; active means well fitted curve in the direction sought with a large enough effect; inconclusive means small, poorly fitted or top-dose-only effect, or another doubt; inactive means no such curve, though single readings can be large; an effect the other way counts as inactive or inconclusive; further: nearly all actives have a fitted effect of over 55% in size
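ThT emission at 510 nm, taken 1 hr after adding 30 uM dye, quantifies aggregates formed when 20 uM heparin acts on human tau K18 P301L for 6 hr at 37 C.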
HPGD inh: blocks human HPGD enzyme activity | P15428 | purified HPGD, NADH fluorescence kinetic, PGE2 substrate | Potency, µM, for inactives: at the highest dose activity change, negative = inhibition, hits mostly inhibitors | 150,000 tested, 4.3% active | AID 894
Target sequence (P15428 whole entry, looked up): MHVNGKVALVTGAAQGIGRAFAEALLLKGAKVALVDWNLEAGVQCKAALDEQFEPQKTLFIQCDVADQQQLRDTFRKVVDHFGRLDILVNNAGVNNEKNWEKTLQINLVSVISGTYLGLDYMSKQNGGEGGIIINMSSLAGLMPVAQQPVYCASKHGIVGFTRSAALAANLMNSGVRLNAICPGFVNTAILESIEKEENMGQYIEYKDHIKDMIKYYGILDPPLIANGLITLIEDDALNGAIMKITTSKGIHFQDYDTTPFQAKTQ
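NADH formation kinetics: reaction with 30 uM PGE2 and 1 mM NAD+ (final), 20 nM enzyme, Tris-HCl pH 8 with Tween 20, after 15 min compound preincubation at room temperature. Fluorescence change, last versus first of five reads.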
ALDH1A1 inh: ALDH1A1 (human) enzyme inhibition. P00352. Purified ALDH1A1, NADH fluorescence, propionaldehyde substrate. Potency, µM (top dose mostly 75.3 µM), for the others: at the highest dose activity, negative = inhibition, hits mostly inhibitors. 220,000 tested, 7.3% active. AID 1030;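 further: plate controls were no enzyme wells and a reference inhibitor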
Tau fluor cs: counter-screen for tau fibril formation inhibitors; tau K18 P301L (four-repeat tau fragment) Alexa594 fluorescence, heparin fibrillization; Potency, µM (series often up to 57.7 µM), without a hit: top-dose activity change, negative = decrease; 280,000 tested, 0.93% active; active means well fitted curve in the direction sought with a large enough effect; inconclusive means small, poorly fitted or top-dose-only effect, or another doubt; inactive means no such curve, though single readings can be large; an effect the other way counts as inactive or inconclusive; further: nearly all actives have a fitted effect of over 55% in size
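Human K18 P301L tau (15 uM unlabeled plus 0.24 uM Alexa 594-labeled, final) in 100 mM sodium acetate pH 7 was mixed with compound and 20 uM heparin and incubated 6 hr at 37 C.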
KDM4E inh: inhibitors of human JMJD2E histone demethylase. JMJD2E catalytic domain, FDH-coupled NADH fluorescence (FDH is formaldehyde dehydrogenase). Potency, µM (highest dose often 57.1 µM), for the others: at the top dose activity change, negative = inhibition, hits mostly inhibitors. 230,000 tested, 1.6% active;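 further: 0% = wells with enzyme and -100% = buffer wells without enzyme; nearly all actives have a fitted effect of over 50% in size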
Target sequence (B2RXH2 1-337 limits assumed): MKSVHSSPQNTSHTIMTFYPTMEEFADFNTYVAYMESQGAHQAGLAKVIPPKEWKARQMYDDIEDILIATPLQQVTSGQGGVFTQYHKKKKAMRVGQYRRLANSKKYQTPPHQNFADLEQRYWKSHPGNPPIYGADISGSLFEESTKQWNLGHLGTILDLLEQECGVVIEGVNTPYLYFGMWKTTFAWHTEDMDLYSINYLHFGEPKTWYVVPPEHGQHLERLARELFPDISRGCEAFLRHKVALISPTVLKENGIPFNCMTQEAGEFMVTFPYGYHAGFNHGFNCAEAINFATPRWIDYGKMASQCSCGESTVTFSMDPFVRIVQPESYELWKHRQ
Tau fibril FP: blocks human tau fibril formation measured by polarization | P10636 | K18 P301L tau heparin fibrillization, Alexa594 FP, 6 h | Potency, µM (series often up to 57.7 µM), for inactives: at the highest dose activity, negative = inhibition, actives largely listed as inhibitors | 280,000 tested, 0.39% active | AID 1468; active means well fitted curve in the direction sought with a large enough effect; inconclusive means small, poorly fitted or top-dose-only effect, or another doubt; inactive means no such curve, though single readings can be large; an effect the other way counts as inactive or inconclusive; further: nearly all actives have a fitted effect of over 55% in size
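Recombinant K18 P301L […], labeled with Alexa 594 at 0.24 uM over 15 uM unlabeled; heparin inducer 20 uM final; 37 C, 6 hr; FP endpoint.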
Starred values were filed as active, the others as inactive; ! = not active in a repeat; [ ] = dose if it differs, or a comment. Hits are enriched below; roughly 9.9% of the tested compounds scored in any of these assays. Unless noted, the call rests on the fitted dose curve; in most records, active means well fitted inhibition curve with a large enough effect (not every such curve was filed as active); inconclusive means small, poorly fitted or top-dose-only effect, or another doubt; inactive means no such curve, though single readings can be large or run the other way. Unless noted, on the % scale 0 is the no-effect control and ±100 the full control effect; potency means the concentration at half of the fitted maximal effect.

`O=[N+]([O-])c1cccnc1Oc1ccc(C2SCCS2)cc1` gave Tau ThT inhib inconclusive, ALDH1A1 inh 18µM*, Tau fluor cs inconclusive, KDM4E inh -1% and Tau fibril FP -3%.
CCc1nc(SCC(=O)NNC(=O)c2ccc(OC)cc2)c2ccccc2n1 was read as Tau ThT inhib -19%, ALDH1A1 inh inconclusive, Tau fluor cs -3%, KDM4E inh -2% and Tau fibril FP -6%.
CN(C)/N=N\c1nc[nH]c1C(N)=O was read as HPGD inh -9%, ALDH1A1 inh -6%[20.9 µM] and KDM4E inh -3%[25.5 µM].
For COc1ccc(NC(=O)CSc2nc(-c3ccco3)cc(C(F)(F)F)n2)cc1Cl the results were Tau ThT inhib 7%, Tau fluor cs inconclusive and Tau fibril FP inconclusive.
O=C(NCc1ccco1)c1ccc(COc2ccccc2Cl)cc1 was read as Tau ThT inhib inconclusive, HPGD inh 14µM*, ALDH1A1 inh inconclusive, Tau fluor cs inconclusive, KDM4E inh 2% and Tau fibril FP 3%.
CCOC(=O)c1c(NC(=O)C2CCCO2)sc(C(=O)OC(C)(C)C)c1C (stereo unspecified) was read as Tau ThT inhib -2%, HPGD inh inconclusive, ALDH1A1 inh 14µM*, Tau fluor cs -8%, KDM4E inh 16% and Tau fibril FP -4%.
Screening O=C(N[C@@H](Cc1ccccc1)C(=O)OCc1ccccc1)c1nc[nH]c1C(=O)NCc1ccccc1 returned Tau ThT inhib -4%, ALDH1A1 inh -11%, Tau fluor cs inconclusive, KDM4E inh 5% and Tau fibril FP inconclusive.
For COC(=O)c1cc(OC)c(OC)cc1NC(=O)CCCCCN1C(=O)CCC1=O the results were Tau ThT inhib -7%, HPGD inh -18%, ALDH1A1 inh -12%, Tau fluor cs -3%, KDM4E inh inconclusive and Tau fibril FP -6%.
O=C(CSCc1ccc(Cl)cc1)c1ccco1 was read as Tau ThT inhib -14%, HPGD inh 22µM*, ALDH1A1 inh inconclusive, Tau fluor cs -11%, KDM4E inh -7% and Tau fibril FP -2%.
Screening CC1(C)Cc2nc3scc(NC(=O)c4ccccc4)c3cc2CO1 returned Tau ThT inhib -7%, Tau fluor cs -19%, KDM4E inh 6% and Tau fibril FP -5%.
`Cc1nc2cccc([N+](=O)[O-])c2n1CCCN(C)C` gave HPGD inh -1% and ALDH1A1 inh inconclusive.
COc1cccc(-c2ccc3c(N)c(C(=O)NCc4ccc(Cl)cc4)sc3n2)c1 was read as Tau ThT inhib inconclusive, Tau fluor cs 4.5µM*[quencher] and Tau fibril FP 10%.
`Cc1ccc(N=Cc2cccc(O)c2O)c(C)c1` gave Tau ThT inhib 3.2µM*, HPGD inh 3.2µM*, ALDH1A1 inh inconclusive, Tau fluor cs inconclusive, KDM4E inh 14µM* and Tau fibril FP 8.9µM*.
Screening COc1ccc(NC(=O)c2ccc3c(=O)n(Cc4ccco4)c(=S)[nH]c3c2)c(OC)c1 returned Tau ThT inhib inconclusive, HPGD inh -8%, ALDH1A1 inh 0.89µM*, Tau fluor cs -20%, KDM4E inh 0% and Tau fibril FP 6%.
`CCOC(=S)NC(=O)c1sc2ccccc2c1Cl` gave Tau ThT inhib inconclusive, HPGD inh -25%, ALDH1A1 inh 0.35µM*, Tau fluor cs -9%, KDM4E inh -9% and Tau fibril FP 5%.
CN1C(=O)c2c(sc3c2CCCC3)NC1c1ccccc1O (stereo unspecified) was read as Tau ThT inhib inconclusive, HPGD inh -22%, ALDH1A1 inh inconclusive, Tau fluor cs inconclusive, KDM4E inh inconclusive and Tau fibril FP -11%.
CN1C(=O)C2(N=c3ccccc3=N2)c2ccccc21 was read as Tau ThT inhib -16%, HPGD inh -26%, ALDH1A1 inh -11%, Tau fluor cs -12%, KDM4E inh inconclusive and Tau fibril FP inconclusive.
CCOc1ccc(-c2cc(C(=O)NN)[nH]n2)cc1 was read as Tau ThT inhib -10%, HPGD inh 2%, ALDH1A1 inh inconclusive, Tau fluor cs -4%, KDM4E inh -2% and Tau fibril FP 4%.
CN(C)S(=O)(=O)c1ccc(Cl)c(NC(=O)COC(=O)c2ccc3c(c2)NC(=O)CS3)c1 was read as Tau ThT inhib -20%, ALDH1A1 inh 3.5µM*, Tau fluor cs -30%, KDM4E inh -13% and Tau fibril FP -15%.
Screening COc1ccccc1CCNC(=O)C(=O)NCC(c1cccs1)S(=O)(=O)c1ccc(F)cc1 (stereo unspecified) returned Tau ThT inhib -5%, Tau fluor cs -17% and Tau fibril FP 2%.
Screening Cc1cccc(C(=O)Nc2nnc(SCc3cc(=O)n4cccc(C)c4n3)s2)c1 returned Tau ThT inhib 4%, Tau fluor cs 5% and Tau fibril FP 1%.
For Cc1cccc(C)c1NC(=O)c1c(C)nn(-c2ccccc2)c1Cl the results were Tau ThT inhib -20%, HPGD inh -6%, ALDH1A1 inh -5%, Tau fluor cs -7%, KDM4E inh 4% and Tau fibril FP inconclusive.
O=C(NC1CCCc2ccccc21)c1ccc(CNc2c(N3CCOCC3)c(=O)c2=O)cc1 (stereo unspecified) was read as Tau ThT inhib 2%, HPGD inh -10%, ALDH1A1 inh 1%, Tau fluor cs 1%, KDM4E inh -2% and Tau fibril FP 5%.
`COc1cc2cc3c(N)c(C(=O)Nc4sc(C)c(C)c4C#N)sc3nc2cc1OC` gave Tau ThT inhib 5µM*, HPGD inh -11%, ALDH1A1 inh -12%, Tau fluor cs -27%, KDM4E inh inconclusive and Tau fibril FP 8%.
For COC(=O)c1c(NC(=O)c2ccc(C)o2)sc2c1CCCCC2 the results were Tau ThT inhib inconclusive, HPGD inh inconclusive, ALDH1A1 inh inconclusive, Tau fluor cs -11%, KDM4E inh inconclusive and Tau fibril FP -9%.
Screening c1ccc(-c2n[nH]c3ccccc23)cc1 returned Tau ThT inhib 5%, HPGD inh 14µM*, ALDH1A1 inh inconclusive, Tau fluor cs -16%, KDM4E inh inconclusive and Tau fibril FP -7%.
CCOc1ccc(C(C)=O)cc1CSc1nc(C)cc(C)n1 was read as Tau ThT inhib -3%, ALDH1A1 inh 4µM*, Tau fluor cs -1%, KDM4E inh -2% and Tau fibril FP 11%.
N[C@@H](Cc1cc(I)c(Oc2ccc(O)c(I)c2)c(I)c1)C(=O)O was read as Tau ThT inhib inconclusive, HPGD inh 28µM*!, ALDH1A1 inh 6.3µM*!, Tau fluor cs inconclusive, KDM4E inh 14% and Tau fibril FP -1%.

Source: PubChem BioAssay
